# Luc counter – Counterscreen for Luciferase (Kinase-Glo TM) Inhibition | Kinase-Glo luciferase, ATP luminescence, 8 min | Luciferin 4-monooxygenase (Photuris pensylvanica), Q27757 | AID 1379, 2008 | Potency, µM (highest dose often 38.3 µM), usual class: inhibitors | 0.28% of 200,000 active; further: nearly all actives have a fitted effect of over 60% in size
#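 Kinase-Glo luciferase light output from ATP and luciferin was measured with 10 uM ATP, within the enzyme's linear range. Buffer: 50 mM imidazole pH 7.2, 50 mM KCl, 7 mM MgCl2, 0.01% Tween 20, 0.05% BSA; luminescence read after 8 min at ambient temperature.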
# ELG1 genotoxic – qHTS screen for small molecules that induce genotoxicity in human embryonic kidney (HEK293T) cells expressing luciferase-tagged ELG1. HEK293T ELG1-luciferase reporter, luminescence, 16 h. Potency, µM (doses to about 46 µM), most hits filed as activators. 1.3% of 330,000 active. AID 504466, 2011; further: nearly all actives have a fitted effect of over 60% in size
#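 Luminescence read-out: rising ELG1-luciferase signal, reflecting elevated ELG1 protein under genetic stress, flags genotoxic compounds. Cells were treated for 16 hr at 37 °C before ONE-Glo detection.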
# SMN2 splice enh – qHTS Assay for Enhancers of SMN2 Splice Variant Expression; Potency, µM (doses to about 46.1 µM), usual class: activators; HEK293 SMN2-luciferase splicing reporter, luminescence, 30-36 h; 2.8% of 210,000 active; further: nearly all actives have a fitted effect of over 55% in size
#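 HEK293 cells carry an SMN2 […]–luciferase reporter in which exon 7 inclusion puts luciferase in frame. Cells were plated 10-12 h before compound addition, then incubated 30-36 h at 37C. ONE-Glo luminescence was read; sodium butyrate at 4.5 mM final served as control.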
# NPC1 prom act – qHTS Assay for NPC1 Promoter Activators. 2.4% of 320,000 active. Huh7 NPC1 promoter luciferase reporter, 24 h. Potency, µM (titrated, usually from 9.22 µM), usual class: activators; further: nearly all actives have a fitted effect of over 60% in size
#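 In 1536-well qHTS, Huh7 cells harboring an NPC1 promoter–luciferase construct received compound for 24 h; activation was quantified by luminescence following luciferase reagent addition.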
# FLuc modulator – qHTS profiling assay for firefly luciferase inhibitor/activator using purifed enzyme and Km concentrations of substrates (counterscreen for miR-21 project) | purified FLuc, Km substrates, luminescence inhibition | Potency, µM (doses to about 57.5 µM), usual class: inhibitors | 6.9% of 360,000 active; further: nearly all actives have a fitted effect of over 55% in size
# Target sequence (P08659 whole entry, looked up): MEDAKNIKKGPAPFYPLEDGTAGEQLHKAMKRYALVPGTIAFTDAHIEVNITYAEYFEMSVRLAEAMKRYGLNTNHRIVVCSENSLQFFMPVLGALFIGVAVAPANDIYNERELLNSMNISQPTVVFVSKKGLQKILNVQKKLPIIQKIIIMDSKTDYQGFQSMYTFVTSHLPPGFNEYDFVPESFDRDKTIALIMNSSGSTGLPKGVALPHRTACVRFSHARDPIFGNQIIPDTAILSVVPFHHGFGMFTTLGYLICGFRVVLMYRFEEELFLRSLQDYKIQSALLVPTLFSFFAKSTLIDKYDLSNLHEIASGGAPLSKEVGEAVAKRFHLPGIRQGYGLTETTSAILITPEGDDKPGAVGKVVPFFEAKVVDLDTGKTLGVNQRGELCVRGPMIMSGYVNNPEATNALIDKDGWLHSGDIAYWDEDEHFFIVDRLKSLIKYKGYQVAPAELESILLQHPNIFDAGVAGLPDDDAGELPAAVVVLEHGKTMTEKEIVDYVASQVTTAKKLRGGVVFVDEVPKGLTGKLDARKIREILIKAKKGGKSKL
#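 Biochemical qHTS of compounds, final roughly 60 µM downward over six points, against 10 nM purified firefly luciferase using Km concentrations of substrates (10 uM D-luciferin, 10 uM ATP) in Tris acetate pH 7.5 buffer; luminescence output.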
# Rab9 promoter act – qHTS Assay for Rab9 Promoter Activators; Potency, µM (top dose mostly 9.22 µM), actives largely listed as activators; 2.8% of 320,000 active; Huh7 Rab9 promoter-luciferase reporter, luminescence, 24 h; AID 485297, 2010; further: nearly all actives have a fitted effect of over 60% in size
#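 Quantitative HTS format; Huh7 Rab9-luciferase reporter cells (1500/well) receive compound 2 h post-plating, incubate 24 h at 37 °C, then get luciferase reagent for 10 min before luminescence reading.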
# Hits are given with their value; . = inactive; ? = inconclusive; / = not tested or not shown; [ ] = another dose, or the depositor's remark. Most compounds without a hit are left out; they make up all but 7.4% or so of the library. The call rests on the fitted dose curve; in most records, active means well fitted curve in the direction sought with a large enough effect; inconclusive means small, poorly fitted or top-dose-only effect, or another doubt; inactive means no such curve, though single readings can be large; an effect the other way counts as inactive or inconclusive.
SMILES,Luc counter,ELG1 genotoxic,SMN2 splice enh,NPC1 prom act,FLuc modulator,Rab9 promoter act
CCOC(=O)N1CCN(C(=O)CSCc2ccccc2)CC1,.,.,11µM,?,?,?
O=C1C=CC2=C3c4cc(O)c(O)cc4C[C@@]3(O)COC2=C1,.,/,.,/,/,/
O=C(O)c1ccc(-c2nc(-c3cccc(C(F)(F)F)c3)cs2)cc1,.,.,.,.,?,.
N#C/C(=N\O)c1nc2ccccc2s1,.,.,/,.,?,.
Cc1cc(NC(=O)c2cnccn2)no1,.,.,.,.,.,.
COc1ccc2nc(NS(=O)(=O)c3ccc(NC(C)=O)cc3)sc2c1,.,.,.,.,.,.
CCOc1ccc(C(=O)Nc2ccc(NC(=O)c3ccccc3)cc2)cc1Br,/,.,.,.,.,.
CCOC(=O)C1CCCCN1C(=O)CCc1c(C)nc2cc(-c3ccccc3)nn2c1C (stereo not drawn),.,.,.,.,15µM,.
COc1ccc(S(=O)(=O)Nc2cccc(-c3ccc(N4CCCCCC4)nn3)c2)c(OC)c1,/,?,/,?,8.5µM,?
COC(=O)CCC(=O)c1oc2ccc(OC)cc2c1N,.,3.7µM,?,2.5µM,3.4µM,4.5µM
COc1ccc(/C=C2/C(=O)N(c3c(F)c(F)c(F)c(F)c3F)N=C2C)cc1,/,.,/,.,?,.
Nc1ccccc1C#Cc1ccccc1,.,?,.,?,6.75µM,.
Cc1cccc(NC(=O)Cc2c(F)cccc2Cl)n1,/,?,/,2.51µM,15.1µM,3.16µM
Cc1ccc2c(c1)c1ncnc(N3CCOCC3)c1n2C,.,.,.,.,15.1µM,.
O=C(Nc1cccc(F)c1)c1ccc(-c2ccccc2Cl)o1,.,?,11µM,.,9.5µM,.
Cc1nnc(SCC(=O)Nc2ccc3[nH]c(=O)[nH]c3c2)s1,/,.,/,.,.,.
CCOc1ccc(N=c2scc(-c3ccccc3)n2CCO)cc1,.,.,?,.,15.1µM,.
O=C(O)c1ccc(/C=N/Nc2cccc(C(F)(F)F)c2)cc1,.,?,10µM,2.82µM,21.3µM,2.51µM
O=c1sc2ccccc2c(N2CCOCC2)c1[N+](=O)[O-],/,.,/,.,.,.
COc1cc(OC)cc(C(=O)OCC(=O)Nc2ccc3[nH]c(=O)[nH]c3c2)c1,/,.,/,.,.,.
CCOC(=O)c1c(C)nc(C)c(C(=O)OCC)c1-c1cccc(N)c1,.,.,22µM,.,.,.
O=C(N/N=C/C(Cl)=C/c1ccccc1)c1cnccn1,.,.,.,.,12µM,.
Cc1ccc(OCC(=O)OCC(=O)N2c3ccccc3CC2C)cc1C (stereo not drawn),/,.,/,.,.,.
COc1cccc(NC(=O)Cn2nc(C)c3c(C)n(-c4ccccc4)nc3c2=O)c1,/,/,/,/,.,/
Cc1c(C(=O)N2CCc3ccccc3C2)sc2nc(-c3ccccc3)cn12,.,.,.,.,?,.
SMILES,Luc counter,ELG1 genotoxic,SMN2 splice enh,NPC1 prom act,FLuc modulator,Rab9 promoter act
O=C(c1ccc(=O)[nH]n1)N1CCc2ccccc2C1,/,.,/,.,.,.
Cc1cc(NC(=O)c2ccc(Cl)cc2Cl)no1,/,?,/,1.4µM,8.5µM,2.8µM
O=C(COC(=O)c1ccc2ccccc2n1)c1ccccc1,.,.,.,.,6.75µM,.
Cc1cc(NC(=O)c2cc(F)c(F)cc2Cl)no1,.,.,.,.,.,.
Cn1c(-c2ccccc2)cc2c3no[n+]([O-])c3ccc21,.,.,.,?,13.5µM,.
COc1ccc(NC(=O)CSc2nccn2Cc2ccco2)cc1,/,16µM,/,2.5µM,24µM,3.5µM
Cc1cccc(NC(=O)CCC(=O)N/N=C/c2ccco2)c1,.,.,.[1.84 µM],.,.,.
COc1ccc2c(c1)C(=O)c1ccccc1CO2,.,?,?,3.98µM,6.01µM,3.16µM
S=C(NCCN1CCOCC1)NC1CCCCC1,/,.,/,.,.,.
CCC(=O)Nc1cccc(-c2nnc(SCC(=O)c3ccccc3)n2C)c1,.,?,.,?,6µM,1.8µM
CCC(c1nnc(SCC(=O)NC2CCCCC2)n1Cc1ccccc1)N(C)C (stereo not drawn),/,.,/,.,.,.
CCn1c(=O)cc(OCC(=O)NCCCN2CCC(C)CC2)c2ccccc21,.,16µM,.,.,.,.
COc1ccc(NC(=O)c2ccc3[nH]c(=O)c(=O)[nH]c3c2)c(OC)c1,/,.,/,.,.,.
Nc1nonc1-c1noc(COc2ccccc2Cl)n1,.,5.2µM,11µM,1.4µM,4.8µM,1.1µM
O=C(CC1N=C2c3ccccc3N=C(SCc3ccccc3F)N2C1=O)NCCc1ccccc1 (stereo not drawn),/,/,/,/,.,/
CC(C)OCCCNC1=C(Cl)C(=O)c2ccccc2C1=O,/,.,/,.,13µM,.
COc1ccc(OC)c(NC(=O)c2ccc3c(c2)OCO3)c1,/,.,/,.,21µM,.
COc1ccccc1-c1cc2ccccc2[nH]1,.,?,13µM,.,15µM,?
CC(=O)c1cnc2nc(SCc3ccc(C)cc3)nn2c1C,/,.,/,.,.,.
O=C(NCCC1=CCCCC1)c1ccc2c(c1)sc1nc(-c3ccc(F)cc3)cn12,/,/,/,/,.,/
Cc1cc(C)c2oc(-c3ccc(Cl)c(NC(=O)c4cccs4)c3)nc2c1,/,/,.,/,4.3µM,/
O=C(COC(=O)Cn1nnc2ccccc21)NC1CCCC1,/,.,/,.,.,.
Cc1cc(C(=O)N/N=C/C=C/c2ccc3c(c2)OCO3)n[nH]1,.,.,.,.,15µM,.
CCN1CCN(c2csc3ccc(Br)cc3c2=O)CC1,/,/,/,/,13.5µM,/
CCCCNC(=O)CN1C(=O)c2c(c3ccccc3n2C)C1c1ccc(OC)cc1 (stereo not drawn),/,/,/,/,.,/
SMILES,Luc counter,ELG1 genotoxic,SMN2 splice enh,NPC1 prom act,FLuc modulator,Rab9 promoter act
CN(CCOc1ccc(Cl)cc1)C(=O)C1CCN(C(=O)c2ccc(Cl)cc2)CC1,/,.,/,.,.,.
Cn1c(CNC2CCCCC2)nc2ccccc21,.,.,.,.,.,.
C(=N\Nc1nc(-c2ccccc2)cs1)/c1cccnc1,.,5.2µM,22µM,3.2µM,21µM,2.2µM
COc1ccc(C(=O)Nn2c(SCC(=O)c3ccccc3)nc3ccccc3c2=O)cc1,.,?,.,1.41µM,6.75µM,0.562µM
COc1cc(C(=O)N/N=C/c2cn(Cc3cccc(F)c3)c3ccccc23)ccc1O,/,.,/,.,?,.
CC(C)Sc1nc(SCC(=O)O)c2c3c(sc2n1)COC(C)(C)C3,/,?,/,?,13µM,?
O=C(Cn1cc(C(F)(F)F)ccc1=O)Nc1cccc(S(=O)(=O)N2CCOCC2)c1,.,.,.,.,.,.
COc1ccc(NC(=O)CSc2nnc3n2CCCCC3)cc1,.,.,.,.,.,.

# Screens from PubChem BioAssay.
